IL1B secr inh = blocks inflammasome-driven IL-1 beta release. THP-1 LPS/ATP IL-1B secretion, AlphaLISA, 16 h; stronger effect = lower value. activity change, % at 57.5 µM. 4.7% of 360,000 active; in the data active = activity change below about -50%; inconclusive = mostly about -30% to -49%
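THP-1 cells pretreated 1 hr with compounds (up to 57.5 uM final), then stimulated with LPS (250 ng/mL final) plus ATP (1.25 mM final); secreted IL-1B measured by AlphaLISA after 16 hr, decreased signal indicating inhibition.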
HT1080-NT tox = kills 2HG-producing HT-1080-NT fibrosarcoma cells. Potency, µM (highest dose often 46.1 µM), for inactives: at the highest dose activity, negative = less viability, actives largely listed as cytotoxic. HT-1080-NT fibrosarcoma viability, CellTiter-Glo ATP luminescence, 48 h. 1.6% of 360,000 active;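 also: NT is the 2HG producing partner of a matched IDH1 knockdown line; potency is read from the fitted curve at half-maximal effect; 0% = DMSO-treated cells and -100% = media-only wells without cells; nearly all actives have a fitted effect of over 55% in size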
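750 cells/well, RPMI + 5% FBS; 2 h settle, compound pin-transfer, 48 h at 37 degrees C. CellTiter-Glo 10 min RT, luminescence. Normalized to DMSO and media-only wells.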
TDP1 cell noCPT = qHTS for Inhibitors of human tyrosyl-DNA phosphodiesterase 1 (TDP1): qHTS in cells in absence of CPT; Potency, µM (titrated, usually from 46.2 µM), without a hit: top-dose activity change, negative = growth inhibition, actives largely listed as inhibitors; 15% of 420,000 active; DT40 Tdp1-/- hTDP1 cells, no CPT, ATP luminescence, 48 h; also: potency is read from the fitted curve at half-maximal effect; nearly all actives have a fitted effect of over 55% in size
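Compound effects on proliferation are scored in DT40 Tdp1-/-;hTDP1 cells in the absence of CPT. ATP levels (CellTiter-Glo luminescence) are recorded after a ≥48 hr, 37 °C incubation.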
12-LOX inh = blocks human arachidonate 12S-lipoxygenase. P18054. purified 12hLO, xylenol orange hydroperoxide absorbance. Potency, µM (series often up to 108 µM), inactives show top-dose activity change, negative = inhibition, most hits filed as inhibitors. 1.1% of 580,000 active. AID 1671190; also: potency is read from the fitted curve at half-maximal effect
Target sequence (P18054 whole entry, looked up): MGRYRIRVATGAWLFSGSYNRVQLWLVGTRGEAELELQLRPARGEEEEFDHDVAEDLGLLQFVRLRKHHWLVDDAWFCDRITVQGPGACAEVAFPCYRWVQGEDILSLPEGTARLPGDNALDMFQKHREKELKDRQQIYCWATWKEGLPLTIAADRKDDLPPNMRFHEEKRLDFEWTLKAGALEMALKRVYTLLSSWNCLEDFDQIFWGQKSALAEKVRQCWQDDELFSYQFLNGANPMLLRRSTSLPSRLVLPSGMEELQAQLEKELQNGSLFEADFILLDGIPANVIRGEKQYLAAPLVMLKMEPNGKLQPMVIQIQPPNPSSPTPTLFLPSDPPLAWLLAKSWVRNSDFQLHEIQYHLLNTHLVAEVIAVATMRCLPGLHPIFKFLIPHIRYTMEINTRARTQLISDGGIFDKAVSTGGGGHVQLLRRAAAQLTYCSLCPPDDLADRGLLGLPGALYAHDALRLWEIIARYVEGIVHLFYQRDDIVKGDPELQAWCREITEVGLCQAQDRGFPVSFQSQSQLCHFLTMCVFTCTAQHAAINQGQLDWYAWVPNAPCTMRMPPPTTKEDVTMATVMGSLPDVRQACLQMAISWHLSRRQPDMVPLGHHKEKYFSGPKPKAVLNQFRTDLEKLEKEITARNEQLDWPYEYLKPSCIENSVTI
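Hydroperoxide product was detected by ferrous iron/xylenol orange as the 573 to 405 nm absorbance ratio. Arachidonic acid at 40 uM (final) was turned over for 30 min at room temperature by 150 nM human 12hLO, pH 7.0 Hepes buffer, after 15 min compound preincubation.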
HT1080 IDH1KD tx = kills HT-1080 cells with IDH1 knockdown; HT-1080 IDH1 knockdown viability, ATP luminescence, 48 h; Potency, µM (series often up to 46.1 µM), for the others: at the top dose activity, negative = toxicity, hits mostly cytotoxic; 2% of 360,000 active;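 also: potency is read from the fitted curve at half-maximal effect; 0% = DMSO wells and -100% = cell-free medium wells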
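Using the IDH1-knockdown HT-1080 line run in the same batch and compound series as the NT line, viability after 48 h at 37 °C was determined by CellTiter-Glo luminescence and expressed as % activity.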
DT40 TDP1 CPT = DT40-hTDP1 cell growth loss with CPT. chicken DT40 Tdp1-/-;hTDP1 cells + 20 nM CPT, ATP luminescence, 48 h. Potency, µM (highest dose often 46.2 µM), for the others: top-dose activity change, negative = growth inhibition, hits mostly inhibitors. 12% of 420,000 active; also: potency is read from the fitted curve at half-maximal effect; nearly all actives have a fitted effect of over 55% in size
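Chicken DT40 Tdp1-/- cells stably complemented with human TDP1 were seeded at 400 cells/well in medium containing 20 nM camptothecin, exposed to pin-transferred compounds, and grown at 37 °C for at least 48 hr. Viability was read as ATP luminescence.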
The depositor's hits bear a star; i = inactive; ? = inconclusive; nt = no result shown; [ ] = another dose, or the depositor's remark. Shown is part of a subset that was picked to be rich in hits. Unless noted, calls follow the shape of the dose curve; as a rule, active = well fitted curve in the direction sought with a large enough effect; inconclusive = small, poorly fitted or top-dose-only effect, or another doubt; inactive = no such curve, though single readings can be large; an effect the other way counts as inactive or inconclusive. Unless noted, % is scaled to controls: 0 for no effect and ±100 for the full control effect.

SMILES	IL1B secr inh	HT1080-NT tox	TDP1 cell noCPT	12-LOX inh	HT1080 IDH1KD tx	DT40 TDP1 CPT
COC(=O)c1ccc(N=NN2CCCCCC2)cc1	-63*	-6%	2%	-2%	-1%	1%
CCN(CC)C(=O)c1sc(NC(=O)c2cccnc2)c(C(=O)OC)c1C	22	5%	-26%	7%	7%	0%
Cc1cc(F)ccc1S(=O)(=O)Nc1cccc(N2CCCS2(=O)=O)c1	nt	nt	nt	-40%	nt	nt
O=C(NCC1CCCO1)C1CCN(C(=O)c2ccc(Br)cc2)CC1 (configuration not stated)	9	3%	-3%	-4%	-5%	-16%
CCCCc1ccc(NC(=O)N[C@H](C(=O)O)C(C)C)cc1	19	5%	7.3µM*	426%	7%	16µM*
COc1ccc(S(=O)(=O)N(CCc2ccccc2)CC(=O)N/N=C/c2ccc3c(c2)OCO3)cc1	-1	-3%	?	-10%	3%	?
N#C/C(=C\c1cn(-c2ccccc2)nc1-c1cccnc1)c1nnc2n1CCCCC2	-61*	-28%	?	0%	-18%	?
O=C(NCc1ccc(-c2cccc(Cl)c2)o1)[C@H]1CCC[C@@H](O)C1	nt	nt	nt	34%	nt	nt
Cc1nc(Nc2ccc(Cl)cc2Cl)sc1C(=O)Nc1ccccc1	-94*	18%	18µM*	-20%	26%	26µM*
CS(=O)(=O)n1c2ccccc2c(=O)n1-c1ccccc1CCl	-13	11%	?	-7%	0%	?
Cc1ccc(C)c(CN2CC[C@@H]3CN(S(C)(=O)=O)[C@@H]3C2)c1	nt	nt	nt	-9%	nt	nt
Cc1cccc(N2CCN(C(C(=O)NCc3ccccc3)c3ccco3)CC2)c1C (configuration not stated)	-16	?	?	-10%	?	?
COc1cc2c(cc1OC)C(C)N(C(=O)c1cc3c(=O)oc4ccc(C)cc4c3s1)CC2 (configuration not stated)	-11	-1%	15µM*	i	3%	13µM*
Clc1ccccc1CSc1nnc2c3ccccc3n(CCc3ccccc3)c2n1	nt	nt	nt	-3%	nt	nt
CCn1nccc1C(=O)N1CCC2(CC1)NC(=O)N(c1cccc(F)c1)N2	nt	nt	nt	4µM*	nt	nt
COC(=O)C1=C/C=C\CN(C(c2ccccc2)c2ccccc2)/C=C\1C(=O)OC	13	-9%	21µM*	?	-6%	?
O=C(OCc1cn([C@H]2CN(CC3CCCCC3)[C@@H](c3ccc(Cl)cc3)C[C@@H]2O)nn1)c1ccccc1	-5	?	16µM*	0%	?	?
CC1(Cc2ccc3c(c2)OCO3)C(=O)Nc2c(Cl)ccc(Cl)c21 (configuration not stated)	38	-1%	23µM*	-11%	?	?
CCCCCCCn1c(CN2CCN(c3ccccc3)CC2)nc2c1c(=O)n(C)c(=O)n2C	nt	nt	nt	7%	nt	nt
COc1cccc(NC(=O)Cn2nc(Cc3cccnc3)c3ccccc3c2=O)c1	?	6%	?	11%	4%	-7%
CC(C)Cn1c(N)c(C(=O)COC(=O)c2c(F)cccc2F)c(=O)n(C)c1=O	4	1%	-13%	-9%	-2%	-26%
CCCCn1c(SCC(=O)NCC)nc2cc(C(=O)OC)ccc2c1=O	nt	nt	nt	-9%	nt	nt
Cc1nn(-c2ccccc2)c(N)c1N=Nc1ccc2ccccc2c1	-1	-9%	?	-13%	-9%	-8%
Cc1ccc(C)c(CN2C(=O)c3ccccc3S(=O)(=O)c3ccc(C(=O)NCCC4=CCCCC4)cc32)c1	nt	nt	?	-19%	nt	?
CCc1ccc(NCc2cc(=O)n3[nH]c(-c4ccccc4)nc3n2)cc1	nt	nt	nt	8.9µM*	nt	nt
SMILES	IL1B secr inh	HT1080-NT tox	TDP1 cell noCPT	12-LOX inh	HT1080 IDH1KD tx	DT40 TDP1 CPT
CN(/C=C/c1c([N+](=O)[O-])c(=O)n(C)c(=O)n1C)c1ccccc1	-3	2%	0%	4%	11%	2%
CCc1ccc(NC(=O)CSC2=Nc3ccccc3C3=NC(CC(=O)NCc4cccs4)C(=O)N23)cc1 (configuration not stated)	nt	nt	4.6µM*	-26%	nt	7.3µM*
CSc1ncc2[nH]c(C(O)c3ccccc3)nc2n1 (configuration not stated)	34	?	10µM*	-3%	-7%	9.2µM*
COc1ccccc1C1(CC#N)CCOC(C)(C)C1 (configuration not stated)	nt	nt	nt	-36%	nt	nt
CCCNc1ncnc2onc(-c3ccc(Cl)cc3)c12	nt	nt	nt	0%	nt	nt
COc1ccc(C(CCNCc2ccc(OC(C)C)cc2)C(C)C)cc1 (configuration not stated)	nt	?	6.5µM*	?	?	4.6µM*
COc1cccc(CNc2cnc3ccccc3c2)c1O	-54*	?	16µM*	32µM*	6%[9.24 µM]	12µM*
Cn1nccc1CN1CCC2(CC1)CC(=O)c1ccccc1O2	nt	nt	nt	49%[176 µM]	nt	nt
Cc1nc(SCC(=O)Nc2ccc3c(c2)OCO3)c(C#N)c2c1CCCC2	-22	-1%	18µM*	i	-6%	21µM*
C[N+](C)=C1SCC(C)(/C=N/O)S1 (configuration not stated)	19	21%	-23%	33%	12%	-5%
Oc1ccc(-c2nc(-c3cc4ccccc4o3)cs2)cc1	nt	nt	nt	11µM*	nt	nt
O=C(NCc1cccc(F)c1)c1cccc2c1C(=O)c1ccc(N3CCC(Cc4ccccc4)CC3)cc1S2(=O)=O	-4	27%	?	nt	0%	-10%
Cc1ccc(NC2(c3nnnn3-c3cccc(C)c3)CCCC2)cc1	nt	nt	nt	-3%	nt	nt
COc1ccc(CNC(=O)c2ccc3nc(C(C)C)oc3c2)cc1OC	nt	nt	?	?	nt	23µM*
CN(Cc1ccccc1)C(=O)CSc1nc2ccsc2c(=O)n1-c1ccc(F)cc1	nt	nt	21µM*	1%	nt	?
CCN(CC)S(=O)(=O)c1ccc(C(=O)Nc2c(C)cc(Br)cc2Cl)cc1	nt	nt	nt	8%	nt	nt
COc1ccc(CCNC(=O)CCc2c(C)nc3c4c(C)cc(C)nc4nn3c2C)cc1OC	nt	nt	16µM*	-17%	nt	?
O=C(/C=C/c1ccc(S(=O)(=O)N2CCOCC2)cc1)Nc1cc(F)ccc1F	-55*	?	21µM*	1%	-4%	?
CCC(=O)N1CCc2cc(S(=O)(=O)CCC(=O)NCc3ccco3)ccc21	32	-24%	2.9µM*	14%	?	-102%
O=C(c1ccc(N2C(=O)c3ccccc3C2=O)cc1)N1CCCCC1	5	4%	5%	20%	11%	-6%
CCOc1ccc(-c2cc(-c3nc(-c4ccc(OCC)cc4)no3)[nH]n2)cc1	nt	nt	nt	33%	nt	nt
O=C1C(=O)N(c2nccs2)C(c2ccccc2F)/C1=C(\O)c1ccc2c(c1)OCCO2 (configuration not stated)	-1	?	16µM*	?	?	?

Screening results (PubChem BioAssay)
